According to PubChem BioAssay (NCI):
This is part of a sample that, as a whole, favours compounds with a hit. Of some 83,000 tested, about 20% had one in any assay.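 Results are percent growth after 48 hours of single-concentration exposure. 100 means growth as in untreated cells, lower positive values show inhibition; negative values down to -100 show cell death.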 The source made the active and inactive calls. Rule for the calls: active = growth percent below 10; inactive = the rest.

tested on: SR leukemia; assay: NCI-60 one-dose screen, 48 h (100 = growth as untreated, 0 = no growth, -100 = all killed); details: 10 µM unless noted

Compound	growth
CC(C)(C)c1ccc(OCCCCCCCN2CCNCC2)cc1	-10.4% (active)
COC(=O)CNc1nc(N(C)O)nc(N(C)O)n1	34.3% (inactive)
COc1cc2ncnc(Nc3ccc(Oc4ccnc(C)c4)c(C)c3)c2cc1NC(=O)CC1CCSS1 (centres undefined)	-37.6% (active)
C=C(C)[C@@H]1CC[C@]2(C)[C@H](CC[C@@H]3[C@H]4[C@H]5OC[C@@]4(CCC5(C)C)CC[C@]32C)[C@@]1(C)CCCN	-0.922% (active)
c1ccc(-c2nc(Nc3ccc(-c4nc5ccccc5[nH]4)cc3)nc(N3CCOCC3)n2)cc1	8.94% (active)
CCOC(=O)C1OC1(c1ccccc1)c1ccccc1 (centres undefined)	108% (inactive)
CCN1CCN(C(=O)[C@@]2(C)CC[C@]3(C)CC[C@]4(C)C(=CC(=O)[C@@H]5[C@@]6(C)CC[C@H](OCCC#N)C(C)(C)[C@@H]6CC[C@]54C)[C@@H]3C2)CC1	4.19% (active)
O=S(=O)(NCCNc1cc(-c2cn(-c3ccccc3)nc2-c2cccc(O)c2)ccn1)c1cccc(F)c1	18.9% (inactive)
N#CC1=C(N)Oc2ccc3ccccc3c2C1c1ccccc1 (centres undefined)	25.1% (inactive)
COc1ccc(-c2cc(=O)oc3ccc(Cl)cc23)cc1F	11.2% (inactive)

tested on: RPMI-8226 leukemia; assay: as above; details: 10 µM unless noted

Compound	growth
COC(=O)[C@]12CC[C@@H](C)[C@H](C)[C@@H]1C1=CC[C@@H]3[C@@]4(C)C[C@@H](OC(C)=O)[C@H](O)[C@@](C)(COC(C)=O)[C@@H]4[C@H](O)C[C@@]3(C)[C@]1(C)CC2	-23.7% (active)
N#Cc1c(-c2ccco2)nc2c(c(-c3ccccc3)nn2-c2ccccc2)c1-c1ccc(O)cc1	55.3% (inactive)
CC(=O)c1c(C)[nH]c(-c2nc3ccc(N4CCN(C)CC4)cc3[nH]2)c1-c1ccc2c(c1)OCCO2	7.78% (active)
COc1ccc(C(=O)c2ccc(C)cc2)c(OC)c1OC	88.7% (inactive)
C[C@H]1OC(=O)/C=C/[C@@H](O)[C@@H](O)CCCCCCCC[C@@H]1O	101% (inactive)
COc1ccccc1-n1cnc(N)c1C(=O)c1cc(OC)c(OC)c(OC)c1	30.9% (inactive)
COc1ccc(/C=C(\C#N)c2cc3ccccc3n2S(C)(=O)=O)cc1	79.1% (inactive)
Cc1cccc2c1NC(=O)[C@@]21[C@H](C(=O)c2ccccc2)[C@]2(C(=O)Nc3ccccc32)[C@H]2CCCN21	30.9% [100 µM] (inactive)
N=c1ccc2nc3c(cc(N)c4ccccc43)oc-2c1	-49.3% (active)
COc1cccc(-c2nn(-c3ccccc3)cc2-c2ccnc(NCCCNS(=O)(=O)c3ccc(Br)cc3)c2)c1	34.5% (inactive)
Cc1ccc(-c2nn(Cc3cn(-c4cc(C)nc5ccccc45)nn3)c3ncnc(N)c23)cc1	35.6% (inactive)
COc1ccc2c(c1)c1nc3cc(C)c(C)cc3nc1n2CCN(C)C	-16.3% (active)
CC(=O)n1c(/C(C#N)=C/c2ccc(N(C)C)cc2)cc2ccccc21	16.2% (inactive)
C[C@H]1[C@H]2C3=CC[C@@H]4[C@@]5(C)C/C(=C/c6ccco6)C(=O)C(C)(C)[C@@H]5CC[C@@]4(C)[C@]3(C)CC[C@@]2(C(=O)N2CCOCC2)CC[C@@H]1C	40.4% (inactive)
Fc1ccc(Nc2ccc3c(OCCCN4CCOCC4)cccc3n2)cc1F	41.3% (inactive)
COc1cccc(-c2nn(-c3ccccc3)cc2-c2ccnc(NCCNS(=O)(=O)c3ccc(C(F)(F)F)cc3)c2)c1	-4.8% (active)
Cn1cnc2c1c(=O)n(CCC(=O)Nc1ccc(F)cc1)c(=O)n2C	101% (inactive)
COCCNC1=C(Cl)C(=O)c2ccccc2C1=O	90.4% (inactive)
CCCCn1c(-c2ccc(O)cc2)cn2c3c(=O)[nH]c(=O)n(C)c3nc12	84.7% (inactive)
Cc1ccc(N(CC(=O)Nc2ccc(S(=O)(=O)NC3CCN(C)CC3)cc2)S(=O)(=O)c2ccc(Cl)cc2)cc1	65.6% (inactive)

Compound	growth
CC(=O)OC[C@]12CC[C@@H](/C(C)=N/O)[C@@H]1[C@H]1CC[C@@H]3[C@@]4(C)CCCNC(C)(C)[C@@H]4CC[C@@]3(C)[C@]1(C)CC2	49.2% (inactive)
Clc1ccc(Cn2cc(-c3nc4ccc(Br)nc4n3Cc3ccc(Cl)cc3)c3cccnc32)cc1	67.6% (inactive)
CN1CCN(CCOc2ccc(-c3cnc4c(-c5cccc(F)c5)cnn4c3)cc2)CC1	31.7% (inactive)
CN1CCN(c2nc(-c3csc(-c4cccs4)n3)cc3ccccc23)CC1	13.3% (inactive)
CCN(CC)CCCCCCNc1ccnc2cc(Cl)ccc12	130% (inactive)
CCCCCCCC(=O)SCC/C=C/[C@@H]1CC(=O)NCc2cccc(n2)CN(Cc2ccc(Cl)cc2)CC(=O)N[C@@H](C(C)C)C(=O)O1	8.51% (active)
c1cc(N2CCCC2)c2nc(-c3[nH]ncc3Nc3ncnc4[nH]ccc34)[nH]c2c1	-7.49% (active)
COc1ccc(C2=NN(c3nc(-c4ccc(OC)cc4)c(C#N)c(=O)n3C)C(=O)CC2)cc1	95% (inactive)
Cc1ccc(S(=O)(=O)Nc2ccc(-c3cc(-c4cccc(F)c4)c(C#N)c(N)n3)cc2)cc1	-3.27% (active)
CC(C)(C)c1ccc(OCCCCCCCN2CCNCC2)cc1	-17% (active)
COC(=O)CNc1nc(N(C)O)nc(N(C)O)n1	36.4% (inactive)
COc1cc2ncnc(Nc3ccc(Oc4ccnc(C)c4)c(C)c3)c2cc1NC(=O)CC1CCSS1 (centres undefined)	-18.6% (active)
C=C(C)[C@@H]1CC[C@]2(C)[C@H](CC[C@@H]3[C@H]4[C@H]5OC[C@@]4(CCC5(C)C)CC[C@]32C)[C@@]1(C)CCCN	1.46% (active)
c1ccc(-c2nc(Nc3ccc(-c4nc5ccccc5[nH]4)cc3)nc(N3CCOCC3)n2)cc1	-22.6% (active)
CCOC(=O)C1OC1(c1ccccc1)c1ccccc1 (centres undefined)	95.6% (inactive)
CCN1CCN(C(=O)[C@@]2(C)CC[C@]3(C)CC[C@]4(C)C(=CC(=O)[C@@H]5[C@@]6(C)CC[C@H](OCCC#N)C(C)(C)[C@@H]6CC[C@]54C)[C@@H]3C2)CC1	63.2% (inactive)
O=S(=O)(NCCNc1cc(-c2cn(-c3ccccc3)nc2-c2cccc(O)c2)ccn1)c1cccc(F)c1	22.9% (inactive)
N#CC1=C(N)Oc2ccc3ccccc3c2C1c1ccccc1 (centres undefined)	21.8% (inactive)
COc1ccc(-c2cc(=O)oc3ccc(Cl)cc23)cc1F	28.1% (inactive)
